For nine compounds, growth results are on record in PubChem BioAssay (NCI).

This is part of a sample that, as a whole, favours compounds with a hit. Of some 83,000 tested, about 20% had one in any assay.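 Note: values are percent growth. 100 is the growth of untreated cells, values between 100 and 0 indicate rising inhibition; between -100 and 0 indicates cell death.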 Values without a mark were called inactive. Activity calls are given as the source filed them. Rule for the calls: active = growth percent below 10; inactive = the rest.

Some test systems named below: HT29 colon; SNB-75 CNS; SNB-19 CNS; U251 CNS; PC-3 prostate; SK-MEL-5 melanoma; UACC-62 melanoma; LOX IMVI melanoma; SK-MEL-28 melanoma; EKVX NSCLC; SN12C renal; UO-31 renal; TK-10 renal; ACHN renal; CAKI-1 renal; A498 renal; CCRF-CEM leukemia; MOLT-4 leukemia; SR leukemia; SK-MEL-2 melanoma.
What all share (experiment): NCI-60 one-dose screen, 48 h (100 = growth as untreated, 0 = no growth, -100 = all killed)
What all share (settings): 10 µM unless noted

Regarding `Cc1nn(-c2ccccc2)c2nc3c(nc12)C(=O)CCC3`, the growth is 99% in the assay on HT29 colon; 98.2% with SNB-75 CNS; 104% in the assay with SNB-19 CNS; 102% with U251 CNS; 90% in the assay with PC-3 prostate; 88.3% in the assay on SK-MEL-5 melanoma. In addition, the growth with UACC-62 melanoma is 86.3%; in the assay with LOX IMVI melanoma, 90.3%; in the assay with SK-MEL-28 melanoma it was 114%; with EKVX NSCLC, 93.8%; in the assay with SN12C renal, 90.1%; with UO-31 renal, 66.4%. For the same compound, the growth in the assay with TK-10 renal is 104%; in the assay on ACHN renal it was 95.5%; in the assay on CAKI-1 renal, 101%; in the assay on A498 renal, 81.7%.

As to `Cc1c(C(N)=O)sc2ncn(CC(=O)Nc3ccc(Cl)cc3)c(=O)c12`, the growth with HT29 colon is 126%; in the assay with SNB-75 CNS, 101%; in the assay on SNB-19 CNS it was 103%; with U251 CNS, 102%; in the assay on PC-3 prostate it was 97%; in the assay with SK-MEL-5 melanoma, 107%. Besides, the growth in the assay with UACC-62 melanoma is 99.2%; in the assay with LOX IMVI melanoma, 96.8%; in the assay with SK-MEL-28 melanoma, 145%; with EKVX NSCLC it was 104%; in the assay on SN12C renal, 112%; in the assay on UO-31 renal it was 160%. For the same compound, the growth in the assay on TK-10 renal was 128%; in the assay on ACHN renal it was 108%; in the assay with CAKI-1 renal, 40.6%; with A498 renal, 126%; in the assay with CCRF-CEM leukemia it was 121%; in the assay on MOLT-4 leukemia, 112%. Also, the growth in the assay with SR leukemia was 85%.

In the case of `CN(C(=O)c1ccccc1)N(C)C(=O)c1ccccc1`, the growth with HT29 colon was 93.4%; in the assay with SNB-75 CNS it was 105%; in the assay with SNB-19 CNS it was 101%; with U251 CNS it was 108%; in the assay on PC-3 prostate it was 91.6%; with SK-MEL-5 melanoma it was 108%. Moreover, the growth in the assay on UACC-62 melanoma was 102%; in the assay on LOX IMVI melanoma, 106%; with SK-MEL-28 melanoma, 110%; in the assay with SN12C renal, 105%; in the assay on UO-31 renal it was 93.2%; with TK-10 renal it was 105%. Also, the growth was 106% in the assay on ACHN renal, 100% with A498 renal, 88.6% with MOLT-4 leukemia and 92.8% in the assay with SR leukemia.

Take `O=C(C(=O)N1CCOCC1)c1ccc(OC2OC(CO)C(O)C(O)C2O)cc1` (stereo unspecified): the growth with HT29 colon was 100%; in the assay on SNB-75 CNS, 89.5%; in the assay with SNB-19 CNS it was 102%; with U251 CNS it was 105%; with PC-3 prostate, 110%; in the assay with SK-MEL-5 melanoma, 108%. The growth in the assay on UACC-62 melanoma is 103%; with SK-MEL-28 melanoma, 105%; in the assay with SK-MEL-2 melanoma it was 96.2%; in the assay with EKVX NSCLC, 104%; in the assay with SN12C renal, 106%; in the assay on UO-31 renal, 102%. The growth in the assay with TK-10 renal was 101%; with ACHN renal, 97.9%; in the assay with CAKI-1 renal, 98.5%; with A498 renal, 104%; in the assay on CCRF-CEM leukemia it was 107%; in the assay on MOLT-4 leukemia, 90.3%. Also, in the assay on SR leukemia, the growth was 102%.

`COc1ccc(COC(C)=O)cc1`: the growth in the assay on HT29 colon is 113%; in the assay on SNB-75 CNS, 114%; with SNB-19 CNS it was 114%; in the assay on U251 CNS it was 107%; in the assay on PC-3 prostate, 95.3%; in the assay on SK-MEL-5 melanoma, 108%. The growth is 111% in the assay with UACC-62 melanoma; 113% in the assay with SK-MEL-28 melanoma; 113% with SK-MEL-2 melanoma; 113% with EKVX NSCLC; 124% in the assay on SN12C renal; 97.2% with UO-31 renal. In addition, the growth in the assay on TK-10 renal was 126%; in the assay on ACHN renal, 99.1%; in the assay on CAKI-1 renal, 105%; in the assay with A498 renal, 88.7%; in the assay with CCRF-CEM leukemia, 86.4%; with MOLT-4 leukemia, 107%. For the same compound, in the assay on SR leukemia, the growth is 112%.

For `C=C(C)[C@@H]1C/C=C(/C=O)CC[C@@H]2O[C@@]2(C)CC/C=C(\C)CC1`, the growth with HT29 colon is 127%; with SNB-75 CNS, 87.1%; in the assay with SNB-19 CNS, 110%; in the assay on U251 CNS, 104%; with PC-3 prostate, 63.3%; in the assay on SK-MEL-5 melanoma, 101%. Moreover, the growth was 92.3% with UACC-62 melanoma; 93.3% in the assay on LOX IMVI melanoma; 118% in the assay with SK-MEL-28 melanoma; 69.8% in the assay with EKVX NSCLC; 116% in the assay on SN12C renal; 122% in the assay with UO-31 renal. Moreover, the growth in the assay on TK-10 renal was 114%; in the assay with ACHN renal, 100%; in the assay with CAKI-1 renal, 8.5% (active); in the assay on A498 renal, 124%; in the assay with CCRF-CEM leukemia, 137%; in the assay on MOLT-4 leukemia, 133%. Also, the growth in the assay with SR leukemia was 125%.

Take `CC(C)[C@]12O[C@H]1[C@@H]1O[C@]13[C@]1(O[C@H]1C[C@H]1C4=C(CC[C@@]13C)C(=O)OC4)[C@@H]2OC(=O)CN(C)C`: the growth with HT29 colon is 0.899% (active); in the assay with SNB-75 CNS, -65.4% (active); in the assay with SNB-19 CNS, 23%; with U251 CNS, 15.4%; in the assay with PC-3 prostate, 19.6%; in the assay on SK-MEL-5 melanoma it was -20.1% (active). The growth is -34.8% (active) with UACC-62 melanoma; 1.04% (active) in the assay with SK-MEL-28 melanoma; -60% (active) in the assay on SK-MEL-2 melanoma; -26.9% (active) with EKVX NSCLC; 29.1% with SN12C renal; -5.89% (active) in the assay with UO-31 renal. The growth in the assay with TK-10 renal is 4.34% (active); in the assay with ACHN renal, 9.59% (active); with CAKI-1 renal it was -48.5% (active); in the assay with A498 renal it was -36.4% (active); with CCRF-CEM leukemia it was 12.4%; with MOLT-4 leukemia, -11.7% (active). Besides, the growth in the assay with SR leukemia was -2.85% (active).

For the compound `COc1cccc(CCC2C(=O)CCCC2=O)c1`, the growth in the assay with HT29 colon was 111%; in the assay on SNB-75 CNS, 108%; with SNB-19 CNS, 96.8%; in the assay on U251 CNS it was 109%; in the assay on PC-3 prostate, 104%; in the assay with SK-MEL-5 melanoma, 104%. The growth was 103% in the assay on UACC-62 melanoma; 117% in the assay on LOX IMVI melanoma; 119% with SK-MEL-28 melanoma; 116% in the assay on EKVX NSCLC; 106% in the assay on SN12C renal; 84.3% in the assay on UO-31 renal. The growth with TK-10 renal was 115%; in the assay with ACHN renal it was 103%; in the assay with CAKI-1 renal, 106%; with A498 renal it was 131%; in the assay on CCRF-CEM leukemia it was 102%; in the assay on MOLT-4 leukemia it was 92.1%.

As to `Cc1cc(C)c(OC(=O)CSc2nc3ccccc3c(=O)n2CCc2ccccc2)cc1C`, the growth was 99.5% with HT29 colon; 88.1% in the assay on SNB-75 CNS; 103% with SNB-19 CNS; 74.1% with U251 CNS; 66% with PC-3 prostate; 108% in the assay with SK-MEL-5 melanoma. For the same compound, the growth in the assay on UACC-62 melanoma was 77%; in the assay with SK-MEL-28 melanoma, 111%; in the assay on SK-MEL-2 melanoma, 112%; with EKVX NSCLC, 64.4%; with SN12C renal, 91.8%; in the assay on UO-31 renal, 63.6%. For the same compound, the growth in the assay on TK-10 renal was 124%; in the assay on ACHN renal, 92%; in the assay with CAKI-1 renal, 72.6%; in the assay with A498 renal it was 94.5%.
